Experimental data: PubChem BioAssay (NCATS)
Inconclusive results are not listed. A number with no mark means an inactive call. Calls of active or inactive are those of the source. Calls come from the whole dose curve; as a rule, active = well fitted inhibition curve with a large enough effect; inconclusive = small, poorly fitted or top-dose-only effect; inactive = flat fitted curve, though single readings scatter. Square brackets hold non-standard residues; d marks the D form. Peptide text beside a SMILES is read from it. ξ: configuration not given here. d(hArg(Et2)) = CCN=C(NCC)NCCCC[C@@H](N)C(=O)O; hArg(Et2) = CCN=C(NCC)NCCCC[C@H](N)C(=O)O; Phe(4-Cl) = N[C@@H](Cc1ccc(Cl)cc1)C(=O)O; ξ2Nal = NC(Cc1ccc2ccccc2c1)C(=O)O; 3Pal = N[C@@H](Cc1cccnc1)C(=O)O; ξP = O=C(O)C1CCCN1

Target: Glutathione peroxidase 1 (Homo sapiens) (UniProt P07203)
Sequence (P07203 whole entry, looked up): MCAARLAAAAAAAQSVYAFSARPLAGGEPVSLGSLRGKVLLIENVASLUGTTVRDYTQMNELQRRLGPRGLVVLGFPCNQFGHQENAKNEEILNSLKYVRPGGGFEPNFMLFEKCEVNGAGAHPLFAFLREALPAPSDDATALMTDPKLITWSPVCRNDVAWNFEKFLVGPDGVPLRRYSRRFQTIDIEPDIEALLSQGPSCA
Assay: Primary qHTS Assay for Inhibitors of Recombinant Selenoprotein Glutathione Peroxidase 1 (GPX1) (AID 1845191); note: nearly all actives have a fitted effect of over 65% in size
Settings: recombinant GPX1, GR-coupled NADPH fluorescence, 15 min; series mostly up to 48.8 µM; activity, negative = inhibition: at the top concentration
How it was run: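 GR-coupled readout: NADPH consumption tracked by fluorescence, ex 340/em 450 nm, at t=0 and after 15 min at RT. Final mix 10 nM GPX1, 1 mM GSH, 0.5 mM CHP, 0.5 mM NADPH, 100 nM GR, 0.01% BSA, following 30 min enzyme–compound preincubation.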
% is set by controls: 0 for no effect and ±100 for the full control effect; potency is the fitted concentration of half-maximal effect.

| Compound | activity, negative = inhibition [%] | Potency | outcome |
| --- | --- | --- | --- |
| C=C1/C(=C\C=C2/CCC[C@@]3(C)C2CC[C@@H]3[C@H](C)/C=C\[C@@H](O)C2CC2)C[C@@H](O)C[C@@H]1O (some centres not stated) | -14.6 | – | – |
| COC(=O)CCSC/C=C(\C)CCn1cc(CCc2ccc(-c3ccccc3)cc2)nn1 | -1.95 | – | – |
| O=c1cc(N2CCOCC2)oc2c1ccc1ccccc12 | -20.2 | – | – |
| O=C(O)C1=C(CSc2nnnn2CS(=O)(=O)O)CS[C@@H]2[C@@H](NC(=O)[C@H](O)c3ccccc3)C(=O)N12 | – | 11.4 µM (active) | – |
| CC(C)=C(C#N)C(=O)N1CCCN(c2cc(NCCC(=O)O)nc(-c3ccccn3)n2)CC1 | – | – | inactive |
| CCN(CCN(C)C)C(=O)CNCc1cc(C(=O)O)ccn1 | -18.1 | – | – |
| O=C1Cc2ccccc2N1 | -9.52 | – | – |
| COCC1=C(C(=O)O)N2C(=O)[C@@H](NC(=O)/C(=N\OC)c3csc(N)n3)[C@H]2SC1 | – | 18 µM (active) | – |
| C/C(=N\N=C(N)N)c1ccc(NC(=O)Nc2ccc(/C(C)=N/N=C(N)N)cc2)cc1 | – | – | inactive |
| COc1ccc(Cl)cc1NC(=O)Nc1cc(C)nc2ccccc12 | -0.0312 | – | – |
| CC(=O)CCC1C(=O)N(c2ccccc2)N(c2ccccc2)C1=O | -9.47 | – | – |
| C=CS(=O)(=O)N1CCCN(c2cc(NCCC(=O)O)nc(-c3ccccn3)n2)CC1 | – | – | inactive |
| Cc1cncc(CN2CCC(=C3c4ccc(Cl)cc4CCc4cccnc43)CC2)c1 | 0.621 | – | – |
| COc1cccc(N2CCN(C(=O)Cn3ncc4c3-c3ccccc3OC4)CC2)c1 | -10.3 | – | – |
| COc1ccc(C(=O)Nc2ccc3oc(-c4ccc(F)cc4Cl)nc3c2)cc1 | -0.482 | – | – |
| CN(C)c1ccc(C(=O)NCCCCCC(=O)NO)cc1 | – | – | inactive |
| Cc1ccc2nc(NC(=O)CSc3nc4c(c(=O)n3C)SC(C)C4)sc2c1 (configuration not stated) | -4.73 | – | – |
| C=CC[N@@+]12CC[C@]34c5ccccc5N5/C=C6\C7N(/C=C(\C53)[C@@H](C[C@@H]41)/C(=C/CO)C2)c1ccccc1[C@@]71CC[N@@+]2(CC=C)C/C(=C\CO)[C@@H]6C[C@@H]12 (some centres not stated) | -28.9 | – | – |
| CS(=O)(=O)n1cc2c(n1)CN([C@H]1CO[C@H](c3cc(F)ccc3F)[C@@H](N)C1)C2 | -20.6 | – | – |

| Compound | activity, negative = inhibition [%] | Potency | outcome |
| --- | --- | --- | --- |
| CN1CCN(C(c2ccc(Cl)cc2Cl)c2sc3nc(-c4ccco4)nn3c2O)CC1 (configuration not stated) | -18.3 | – | – |
| Cc1cc(Nc2cccc(Cl)c2)nc2ccc(NC(=O)Cc3cccc(C(F)(F)F)c3)cc12 | – | – | inactive |
| Cc1cc(-c2nc3ncccc3o2)ccc1NC(=O)COc1ccc(C(C)(C)C)cc1 | – | – | inactive |
| CN1C(=O)[C@]23C[C@H]4C(C)(C)[C@]5(CNc6c5ccc5c6OC=CC(C)(C)O5)C[C@@]41CN2CC[C@@]3(C)O | -27.5 | – | – |
| Clc1cccc(N2CCN(c3nc4ccccc4c4nc(-c5cccnc5)nn34)CC2)c1 | – | – | inactive |
| O=C(CCl)Nc1ccc(S(=O)(=O)c2ccc(NC(=O)CCl)cc2)cc1 | -2.14 | – | – |
| CC(C)Oc1ccc(-c2c[nH]cc2CN(C)CCN)cc1 | -17.6 | – | – |
| Cn1cc(C(=O)Cc2ccccc2)cc1/C=C/C(=O)NO | -14.2 | – | – |
| CC(C)n1cnc2c(NCc3ccccc3)nc(NCCCO)nc21 | – | – | inactive |
| CNC(=O)c1ccccc1Oc1nc(Nc2cc(OC)c(OC)c(OC)c2)ncc1Br | 1.56 | – | – |
| O=C(O)c1ccc2nc(-c3cc(Cl)cc(Cl)c3)oc2c1 | -22.9 | – | – |
| NNCCc1ccc(NC(=O)CCCc2ccccc2)cc1 | – | – | inactive |
| NC(=O)C1(N2CCCCC2)CCN(CCCN2c3ccccc3CCc3ccccc32)CC1 | -22.3 | – | – |
| CCNC(=NCCCC[C@H](NC(=O)[C@H](CC(C)C)NC(=O)[C@@H](CCCCN=C(NCC)NCC)NC(=O)[C@@H](Cc1ccc(O)cc1)NC(=O)[C@@H](CO)NC(=O)[C@H](Cc1cccnc1)NC(=O)[C@H](Cc1ccc(Cl)cc1)NC(=O)C(Cc1ccc2ccccc2c1)NC(C)=O)C(=O)N1CCCC1C(=O)N[C@H](C)C(N)=O)NCC (some centres not stated) (Ac-[ξ2Nal][Phe(4-Cl)][3Pal][dS][dY][d(hArg(Et2))]L[hArg(Et2)][ξP][dA]-NH2) | -25.8 | – | – |
| CCOC(=O)N[C@@H]1CC[C@@H]2[C@@H](C1)C[C@H]1C(=O)O[C@H](C)C1[C@H]2/C=C/c1ccc(-c2cccc(F)c2)cn1 (some centres not stated) | -10.2 | – | – |
| O=[N+]([O-])c1cc(S(=O)(=O)Nc2ccc(O)c3ccccc23)ccc1Cl | -22.7 | – | – |
| OC[C@H]1O[C@@H](c2ccc(F)c(Cc3cc4ccccc4s3)c2)[C@H](O)[C@@H](O)[C@@H]1O | -17.7 | – | – |
| O=C1NC(Nc2ccccc2)=N/C1=C\c1ccc2c(c1)OCO2 | – | – | inactive |
